Structures can show the parent of a compound that is named as a salt.

The record followed here is the supplement of paper PMC7695840.

Experiment [1] deals with Staphylococcus aureus MW2 delta-mecA (mecA-). Put plainly: normalized GFP fluorescence (growth of mecA- strain) (fraction of control range); higher = more growth of mecA- strain. Conditions: compound concentration: 150 uM; cefoxitin: subinhibitory; fluorescent label: GFP. Put shortly: (§1)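 Two pre-induced S. aureus MW2 strains, one with the gene labeled by DsRed and one lacking it labeled by GFP, were mixed 1:1 in LB with a subinhibitory antibiotic dose set daily. The mix went at 5 µL/well onto 150 μM compound (1.5% DMSO) in 1536-well plates, single replicate, and grew unshaken 20 h at 37 °C, 90% humidity. DsRed (540/590) and GFP (485/520) values were scaled per plate between single-strain control medians, and plates with high untreated ratios or rows with DsRed/GFP >10 were left out.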

The test system of experiment [2] is Staphylococcus aureus MW2 (mecA+). Put plainly: normalized DsRed fluorescence (growth of mecA+ strain) (fraction of control range); higher = more growth of mecA+ strain. Conditions: compound concentration: 150 uM; cefoxitin: subinhibitory; fluorescent label: DsRed. In short, it runs like this:
as §1

Regarding `COc1cc2nc(N3CCN(C(=O)C4COc5ccccc5O4)CC3)nc(N)c2cc1OC` (stereo unspecified) [Doxazosin mesylate], the “normalized GFP fluorescence” value in experiment [1] amounted to 0.0162. For the same molecule, the “normalized DsRed fluorescence” value in experiment [2] came out at 1.12.

For the molecule `N=C(N)NC(=O)c1nc(Cl)c(N)nc1N`, in experiment [1], the “normalized GFP fluorescence” value turned out to be 0.602. Besides, the “normalized DsRed fluorescence” value in experiment [2] was found to be 0.971.

As to `Nc1c2c(nc3ccccc13)CCCC2`, the “normalized GFP fluorescence” value in experiment [1] was 0.414. Further, the “normalized DsRed fluorescence” value in experiment [2] worked out at 0.996.

Consider `Cc1nc2n(c(=O)c1CCN1CCC(c3noc4cc(F)ccc34)CC1)CCCC2O` (stereo unspecified), for which the “normalized GFP fluorescence” value in experiment [1] worked out at 0.379. For the same molecule, the “normalized DsRed fluorescence” value in experiment [2] was found to be 0.72.

For the molecule `CCCNC(C)C(=O)Nc1c(C)csc1C(=O)OC` (stereo unspecified) [Articaine HCl], the “normalized GFP fluorescence” value in experiment [1] is 0.567. For the same molecule, in experiment [2], the “normalized DsRed fluorescence” value came to 0.672.

`NC(=O)c1ncn([C@@H]2O[C@H](CO)[C@@H](O)[C@H]2O)c1N` [Acadesine]: the “normalized GFP fluorescence” value in experiment [1] came out at 0.499. Moreover, the “normalized DsRed fluorescence” value in experiment [2] came out at 0.776.

Take `CC(=O)O[C@@]12CO[C@@H]1C[C@H](O)[C@@]1(C)C(=O)[C@H](O)C3=C(C)[C@@H](OC(=O)[C@H](O)[C@@H](NC(=O)OC(C)(C)C)c4ccccc4)C[C@@](O)([C@@H](OC(=O)c4ccccc4)[C@H]21)C3(C)C` [Docetaxel (Taxotere)]: in experiment [1], the “normalized GFP fluorescence” value amounted to 0.11. Further, the “normalized DsRed fluorescence” value in experiment [2] worked out at 0.768.

On to `CC(=O)Oc1ccccc1C(=O)O` [Aspirin (Acetylsalicylic acid)], for which, in experiment [1], the “normalized GFP fluorescence” value came to 0.393. For the same molecule, in experiment [2], the “normalized DsRed fluorescence” value worked out at 0.803.

`O=S(=O)(O)NC1CCCCC1`: the “normalized GFP fluorescence” value in experiment [1] came out at 0.457. In experiment [2], the “normalized DsRed fluorescence” value came to 0.493.

For the molecule `C[C@](N)(Cc1ccc(O)c(O)c1)C(=O)O`, the “normalized GFP fluorescence” value in experiment [1] is 0.258. In addition, in experiment [2], the “normalized DsRed fluorescence” value was 0.703.

For the molecule `CC(=O)OCC[N+](C)(C)C`, the “normalized GFP fluorescence” value in experiment [1] amounted to 0.311. Further, the “normalized DsRed fluorescence” value in experiment [2] turned out to be 0.859.

As for `CCN[C@@H]1C[C@H](N)[C@@H](O[C@H]2OC(CN)=CC[C@H]2N)[C@H](O)[C@H]1O[C@H]1OC[C@](C)(O)[C@H](NC)[C@H]1O`, the “normalized GFP fluorescence” value in experiment [1] was found to be 0.695. In addition, in experiment [2], the “normalized DsRed fluorescence” value is 0.952.

`COC(=O)[C@@H]1CC2=CC(=O)CC[C@]2(C)[C@@]23O[C@@H]2C[C@@]2(C)[C@@H](CC[C@@]24CCC(=O)O4)[C@H]13` [Eplerenone]: in experiment [1], the “normalized GFP fluorescence” value is 0.583. Besides, the “normalized DsRed fluorescence” value in experiment [2] was determined as 0.645.
